Source: PubChem BioAssay
ssDAF12 agonist – S. stercoralis DAF-12 activation, primary screen. HEK293 ssDAF-12/GRIP1 lit1-tk-luc reporter, luminescence; % of 3 µM dafachronic acid response. activation, % at 6.8 µM. 370,000 tested, 1% active. AID 652126;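 active = activation above the mean over all tested compounds plus 3 SD, cut at about 0.9% in these data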
DAX1 inh-1 – inhibitors of human orphan nuclear receptor DAX1 (NR0B1); P51843; HEK293 Gal4-DAX1 luciferase reporter, luminescence; inhibition, % at 6.75 µM; 340,000 tested, 0.99% active; AID 504766;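 active = inhibition above the mean over all tested compounds plus 3 SD, cut at about 4.2% in these data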;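 note: inhibition shows as a rise in luminescence from relieved DAX1 repression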
hgDAF12 agonist – activates the H. glycines DAF-12 receptor ligand-binding domain | HEK293 GAL4-hgDAF12 UAS-luciferase reporter, agonist luminescence; normalized to butyrate control | activation, % at 6.8 µM | 370,000 tested, 1.8% active;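 active = activation above a cutoff set at the mean of all screened compounds plus 3 SD, cut at about 10% in these data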
DAX1 inh-2 – blocks DAX1 repression of SF-1 activated StAR promoter; AID 652010; 370,000 tested, 1.1% active; HEK293T StAR-luciferase reporter, SF-1/DAX-1 repression relief; inhibition, % at 6.8 µM;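 active = inhibition above the mean over all tested compounds plus 3 SD, cut at about 3.6% in these data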;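 note: higher inhibition means more luminescence from relief of DAX-1 repression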
hcDAF12 agonist – activators of H. contortus DAF-12 nuclear receptor. HEK293 hcDAF-12 lit1-tk-luc reporter, luminescence; 0% DMSO, 100% Δ7-dafachronic acid. activation, % at 6.8 µM. 370,000 tested, 1.4% active. AID 652067;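 active = activation above the mean of all tested compounds plus 3 SD, cut at about 5.5% in these data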
AHR activator – human AHR activation | AHR-responsive luciferase reporter cells, luminescence | activation, % at 5 µM | P35869 | 320,000 tested, 2.5% active; in the data active = activation above about 47%
Numbers stand for hits; i = inactive; nt = no result shown. Shown are actives, neighbours in structure and some others; about 5.7% of the full set was active somewhere.

SMILES | ssDAF12 agonist | DAX1 inh-1 | hgDAF12 agonist | DAX1 inh-2 | hcDAF12 agonist | AHR activator
CC(C)c1ccc(NC(=O)C2CCCN(S(=O)(=O)c3cnc[nH]3)C2)cc1 (centres undefined) | i | 5.5 | i | i | i | i
CC1(C)CC(=O)N(c2ccc(Cl)cc2Cl)C(=O)C1 | i | i | i | i | i | i
O=C(NC1CCCCC1)c1cc(-c2ccccc2Cl)on1 | i | i | i | i | i | i
N#Cc1ccc(-c2nc3ccc(Cl)cn3c2Cc2ccsc2)cc1 | i | nt | i | i | i | nt
CC(=O)Nc1ccc(S(=O)(=O)NCc2ccncc2)cc1 | i | i | i | i | i | i
Cc1cc(-c2ccc(F)cc2)n2ncc(-c3ccccc3)c2n1 | i | nt | i | i | i | nt
O=C(N/N=C1\CCc2ccccc21)c1ccccc1Cl | i | i | 11.9 | i | i | i
CC(=O)c1c(C(C)=O)c(C)n(NC(=O)c2ccncc2)c1C | i | 5.7 | i | i | i | i
CCCn1c(SCC(=O)Nc2ccc(S(=O)(=O)N(C)C)cc2)n[nH]c1=O | i | i | i | i | i | i
Cc1cccc(C)c1Nc1nnc(SCc2nc3ccccc3c(=O)[nH]2)s1 | i | i | i | i | i | 68.8
COc1cccc(/C=C(\C#N)c2nc3ccc(C)cc3[nH]2)c1OCC(=O)O | i | i | i | i | 6.1 | i
Cc1ccc(C(=O)N/N=C\C=C\c2ccc(Br)cc2)cn1 | 1.0 | i | i | i | 6.5 | i
C=CCNc1sc(C(=O)c2cccs2)c(N)c1C#N | i | i | i | i | i | i
CCCCN(C(=O)Cc1cccc(F)c1)c1c(N)n(CCC)c(=O)[nH]c1=O | i | i | i | i | i | i
O=C(CSc1ccccc1F)NC(=O)c1ccccc1Br | i | i | i | i | i | i
N#C/C(=C\c1ccccc1C(=O)O)c1nc2ccccc2[nH]1 | i | 4.4 | i | i | i | i
C=CCNC(=O)N1CCC(n2nccc2NC(=O)CCCc2ccccc2)CC1 | i | i | i | i | i | i
CC(C)Cn1c(=O)c(CCC(=O)Nc2ccc(N3CCOCC3)cc2)nc2cc(Cl)ccc21 | i | i | i | i | i | i
COc1ccccc1-c1cc(NC=O)c2ncc(-c3ccc(S(C)(=O)=O)cc3)n2c1 | i | nt | i | i | i | nt
Cc1cc(C)c(S(=O)(=O)c2cccc(Cl)c2)c(=O)[nH]1 | i | i | i | i | i | i
CN(C)CCSc1nnc(-c2ccccc2)o1 | i | i | i | i | i | i
Cc1c(Cl)cccc1NC(=S)NN1CCOCC1 | i | i | i | i | i | i
COc1ccc(Br)cc1Cn1nnc(C(=O)Nc2ccc3c(c2)OCCO3)c1N | i | i | i | i | i | 60
C/C(=N\Nc1nc2ccccc2[nH]1)c1ccc2c(c1)OCCO2 | i | i | i | i | i | 56
COc1ccc(/[N+]([O-])=C/c2ccoc2)cc1 | i | i | 10.9 | i | i | i
SMILES | ssDAF12 agonist | DAX1 inh-1 | hgDAF12 agonist | DAX1 inh-2 | hcDAF12 agonist | AHR activator
CC1=C(C)NC(=S)SC1 | i | i | i | i | 5.6 | i
O=C(CSc1nnc(SCc2ccccc2)s1)N/N=C/c1ccc(C(=O)O)cc1 | i | i | i | i | i | i
CCC(=O)N1CCN(c2ccccc2NC(=O)COc2ccccc2Cl)CC1 | i | i | i | i | i | 68.2
CCOC(=O)c1sc(NC(=O)c2ccc(CC)s2)nc1C | i | i | i | i | i | i
COc1ccc(CC2(CO)CCN(Cc3cnn(C)c3C)CC2)cc1 | i | 4.9 | i | i | i | i
O=C(COc1ccc(Br)cc1)Nc1ccccc1N1CCCC1 | 1.4 | i | i | i | i | i
Cc1nn2c(-c3ccc(Cl)cc3Cl)nnc2s1 | i | i | i | i | i | i
